From PubChem BioAssay

What follows are compounds tested against Torsin-1A (Homo sapiens) (UniProt O14656) (assay: small-molecule binders of mutant TOR1A in lysate, primary screen, cell lysate, small-molecule microarray, COS7 lysate, 635/667 nm fluorescence (AID 1150;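 also: score pools 667 nm emission and signal to noise measuring lysate protein binding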)). Conditions: COS7 hTOR1A mutant lysate, 635 nm fluorescence, higher = more signal.
Sequence of Torsin-1A (Homo sapiens) (O14656 whole entry, looked up): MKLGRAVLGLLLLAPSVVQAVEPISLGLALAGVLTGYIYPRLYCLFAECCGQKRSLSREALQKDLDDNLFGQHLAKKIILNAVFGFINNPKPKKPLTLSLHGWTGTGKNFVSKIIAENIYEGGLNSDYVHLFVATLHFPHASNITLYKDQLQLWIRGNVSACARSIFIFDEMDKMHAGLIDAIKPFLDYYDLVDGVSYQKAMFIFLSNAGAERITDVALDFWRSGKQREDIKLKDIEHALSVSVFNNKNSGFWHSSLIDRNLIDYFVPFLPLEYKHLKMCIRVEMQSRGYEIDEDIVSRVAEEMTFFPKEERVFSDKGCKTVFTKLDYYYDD

Structure (SMILES) | composite z-score
O=c1cccc(-c2ccco2)o1 | 0.066
O=C1C2C=CC(C(O)c3cc(C(F)(F)F)cc(C(F)(F)F)c3)N(Nc3ccccc3F)C2C(=O)N1c1ccccc1 (centres undefined) | 0.379
O=C(N1CCOCC1)[C@@]1(CCS(=O)(=O)c2ccccc2)N=C(c2ccc(OCCCO)cc2)O[C@H]1c1ccccc1 | 0.767
COCCCNC(=O)[C@@]1(Sc2ccc(C)cc2)CC(=O)N(C(C)C)[C@@H]1c1ccc(CO)cc1I | 1.18
C=C(C)[C@@H]1CC=C(C(O)C2C=CC3C(=O)N(c4ccccc4)C(=O)C3N2Nc2ccc(C#N)cc2)CC1 (some centres undefined) | 0.454
C=C(COC)/C(=C/C[C@@H](OC(=O)c1ccncc1)c1ccccc1OCCO)c1cc(C(=O)OC)ccc1OC | -0.103
CC(C)C[C@@H]1NC(=O)[C@@H]2C[C@H](C(=O)NCCCCCC[N+](C)(C)C)[C@H](c3cccc(OCCO)c3)N2C1=O | 0.393
O=C1C2C=CC(C(O)c3ccco3)N(Nc3ccccc3)C2C(=O)N1c1ccccc1 (centres undefined) | 0.746
CCOC(=O)C[C@H]1[C@H](OC(=O)c2ccc(-c3ccccc3)cc2)[C@@H](NC(=O)Cc2ccc(OC)cc2)c2cc(OCCCO)ccc2N1C(=O)Cc1ccc(OC)cc1 | 0.0922
CCOC(=O)C1=CC[C@@H](c2ccccc2)N(S(=O)(=O)c2ccc(C)cc2)[C@H]1c1cccc(OC)c1 | 0.314
CN1C=C(C(=O)OCCS(C)(=O)=O)C(C(=O)OCCS(C)(=O)=O)=CC(c2ccc(CO)cc2)=CC1c1cccs1 (centres undefined) | 0.713
COC(=O)C(CC#Cc1ccc2c(c1)[C@]1(C(=O)N2)[C@H](c2ccc(OCCO)cc2)N2[C@H](c3ccccc3)[C@H](c3ccccc3)OC(=O)[C@H]2[C@@H]1C(=O)N1CCN(c2ncccn2)CC1)C(=O)OC | 0.666

Each compound was assayed on Sonic hedgehog protein (Shh) (assay: small-molecule binders of Shh protein, primary screen, biochemical, small-molecule microarray, 635/667 nm fluorescence (AID 1151;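 also: Shh protein binding to compounds spotted on small-molecule microarray slides; score combines spot fluorescence intensity with signal-to-noise across triplicate slides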)). Conditions: small-molecule microarray binding, 635 nm fluorescence; higher = more signal.

Structure (SMILES) | composite z-score
COCCOC(=O)N1C(=O)[C@@]2(c3ccccc31)[C@H](c1ccc(OCCO)cc1)N1[C@H](c3ccccc3)[C@H](c3ccccc3)OC(=O)[C@H]1[C@@H]2C(=O)N1CCCCCCC1 | 2.29
CCCCCN1CC=CC23O[C@@H]4/C=C\CCC(C)OC(=O)C4[C@H]2C(=O)N(CCCCCCO)[C@@H]3C1=O (some centres undefined) | 0.758
COCCOC(=O)N1C(=O)[C@@]2(c3ccccc31)[C@H](c1ccccc1OCCO)N1[C@H](c3ccccc3)[C@H](c3ccccc3)OC(=O)[C@H]1[C@@H]2C(=O)N1CCCCCCC1 | 1.77
C=C[C@@H](OC)[C@H](OC(=O)Nc1ccc(SC)cc1)c1ccc(OCCO)cc1 | 1.2
COC(=O)[C@@]1(Cc2ccc(F)cc2)[C@H]2c3cc(C(=O)N(C)C)n(Cc4c(CO)[nH]cc(C)c4=O)c3C[C@H]2CN1C(=O)c1ccccc1 | -0.462
Cc1ccccc1C(O)C1C=CC2C(=O)N(c3ccccc3)C(=O)C2N1Nc1ccc([N+](=O)[O-])cc1 (centres undefined) | 0.176
COc1cc(NN2C(C(O)c3cc(OC)c(OC)c(OC)c3)C=CC3C(=O)N(c4ccccc4)C(=O)C32)cc(OC)c1OC (centres undefined) | -0.317
C=CCC(OC(C)=O)[C@@H]1[C@@H](N(Cc2cccc3ccccc23)C(=O)c2cccc3ccccc23)c2cc(OCCCO)ccc2N1C(=O)c1ccc2ccccc2c1 (some centres undefined) | 0.49
COC(=O)[C@@]1(Cc2ccccc2)[C@H]2c3cc(C(=O)N4CCCC4)n(CCSCCO)c3C[C@H]2CN1C(=O)c1ccccc1 | 0.0779
Cc1cccc([C@H]2C[C@H]3C(I)=C[C@@H]2C(=O)[C@]32CO2)c1 | 0.0299
O=C1C2C=CC(C(O)C=Cc3ccc([N+](=O)[O-])cc3)N(Nc3ccccc3)C2C(=O)N1c1ccccc1 (centres undefined) | 0.0063
CC(=O)NCCCC[C@@H]1NC(=O)[C@H]2C[C@@H](C(=O)NCCCCCNC(=O)CS)[C@@H](c3cccc(OCCO)c3)N2C1=O | 1.74
C=C[C@H](C)[C@H](OC(=O)Nc1ccc(OC)cc1)c1ccc(OCCO)cc1 | 0.261
CCOC(=O)C[C@H]1[C@H](OC(=O)c2ccc(C(=O)c3ccccc3)cc2)[C@@H](NC(=O)CC(C)C)c2cc(OCCCO)ccc2N1C(=O)Cc1ccc(OC)cc1 | -0.0145
Cc1ccccc1C(O)C1C=CC2C(=O)NC(=O)C2N1Nc1ccc(Cl)cc1Cl (centres undefined) | -0.232
COc1cc2c(cc1O)C(c1ccc(CN3CCCC3)cc1)N(C)CC2 (centres undefined) | -0.0838
COc1ccc([Si](C)(C)[C@@H]2[C@@H](CCn3cc([C@H](O)c4ccccc4)nn3)O[C@]3(C(=O)N(Cc4cccc(N5C(=O)c6cccc7cccc5c67)c4)c4ccccc43)[C@H]2C)cc1 | 0.454
